Results on five compounds are retold here after PubChem BioAssay.

Test [1] is described as follows: reducers of endogenous Her2 protein level, primary screen, SKBR3 breast tumor cells, AlphaScreen, ATP viability (AID 461;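 active = Her2 level under about 52% in both replicate screens, with viability over 70% of control, limit read from the data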;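 as to Her2 level: lower value means less Her2 protein in the cells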;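 as to viability: percent of carrier control wells set as 100% viability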). Particulars: 18-24 h, measured here: SKBR3 viability, ATP luminescence, at 10 µM. For orientation: Alpha assays give light when donor and acceptor beads are brought close together.
The target of test [2] is Receptor tyrosine-protein kinase erbB-2 (Homo sapiens) (UniProt P04626). The description is as above. Particulars: 18-24 h, at 10 µM, stronger effect = lower value.
A short description of test [3]: SK-BR-3 cell growth inhibitors, pilot screen, 24 h, human (AID 572;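 active = viability at or below 10% of carrier control in both of two separate runs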;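 also: compound exposure lasted between 18 and 24 h rather than exactly 24 h; 100% = carrier-treated control wells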). Particulars: SK-BR-3 viability, CellTiter-Glo luminescence, at 10 µM, stronger effect = lower value. On the technique in general: In ATP-based viability assays light output follows the ATP content of the culture.
A short description of test [4]: HUVEC growth inhibition – cell-based, human, primary screen (AID 575).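 Also: 100% = median of untreated cell wells with 0.1% DMSO on each plate.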 Particulars: HUVEC proliferation, CellTiter-Glo luminescence, 72 h; at 10 µM; stronger effect = lower value.
Test [5] is described as follows: growth inhibitors of H69AR lung tumor, primary screen, human, duplicate replicates (AID 580;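 active = viability at or under a set limit in both replicates, limit being median viability minus 3 SD, cut at about 48% in these data, passing the limit was not always enough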;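 also: 100% = mean luminescence of untreated wells and 0% = no signal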). Particulars: H69AR lung tumor cells viability, ATP luminescence, 72 h; at 10 µM; stronger effect = lower value.
Test [6] is described as follows: reversal of MRP1-mediated doxorubicin resistance, pilot screen, H69AR cells, doxorubicin co-treatment (AID 601;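 active = viability loss from added drug above about 55%, and viability with drug at most 40%, in both replicates, limit read from the data, passing the limit was not always enough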). Particulars: CellTiter-Glo, 72 h, at 10 µM; for differential viability (reversal): stronger effect = higher value.
A short description of test [7]: 384-well plate pilot, post-Golgi transport modulator project, inhibition of yeast transport mutant growth (AID 636; in the data active = inhibition above about 31%). Particulars: absorbance 615 nm, about 18 h, stronger effect = higher value.
A short description of test [8]: growth suppression of yeast trafficking mutant, preliminary HTS, modulators of trafficking downstream of Golgi apparatus project, 1536-format plate, OD 615 nm (AID 637; in the data active = inhibition above about 30%). Particulars: yeast transport mutant growth, absorbance 615 nm, 18 h; stronger effect = higher value.
Test [9] is described as follows: OD615 S. cerevisiae growth inhibition, permissive medium, pilot counter-assay, permissive growth control for S. cerevisiae lifespan shortening project (AID 705;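 active = growth inhibition above 25% in both replicates, a cutoff set 3 SD above the mean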). Particulars: OD615, 24 h, at 10 µM, stronger effect = higher value.
The nature of test [10]: Restrictive medium S. cerevisiae growth inhibition, OD615, pilot screen of yeast lifespan reduction project, restrictive growth control (AID 706;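 active = growth inhibition above a set limit, 3 SD over mean compound inhibition, in both replicates, cut at about 43% in these data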;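 also: modified DeaD lifespan yeast strain shifted to restrictive glucose medium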). Particulars: OD615, 48 h, at 10 µM, stronger effect = higher value.
A short description of test [11]: viability gain of MRP-1-high H69AR cells under doxorubicin, pilot screen, MRP-1 activator project, CellTiter-Glo, duplicate (AID 807;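 active = viability increase at or above a cutoff of the median across tested compounds plus 3 SD, cut at about 8.5% in these data, passing the limit was not always enough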;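 also: compound pretreatment 18-22 h then 72 h combined with doxorubicin; 0% = doxorubicin alone and 100% = vehicle without doxorubicin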). Particulars: H69AR viability with doxorubicin, CellTiter-Glo luminescence; at 10 µM; stronger effect = higher value.
Test [12] is described as follows: growth suppression of PTEN-deleted HCT116, pilot screen, cell-based, HCT116 clonal line, CellTiter-Glo (AID 824;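 active = viability at or below 27.92% in each of two runs, the all-compound median minus 4 SD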;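 also: 0% = 20 µM Hyamine control and 100% = vehicle cell control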). Particulars: 60 h, at 10 µM, stronger effect = lower value.
Test [13] can be described thus: inhibitors of the yeast RAM network, pilot screen, dse1pr::URA3 reporter, 5-FOA selection (AID 869;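 active = inhibition over a set limit, the all-compound mean plus 3 SD, in both replicate runs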;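 also: 0% = DMSO wells with no growth and 100% = 10 µM 1-NA-PP1 with full growth; RAM network block rescues cells from 5-FOA so hits raise OD615 growth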). Particulars: S. cerevisiae dse1pr::URA3 5-FOA growth, OD615, 2 d; at 10 µM; stronger effect = higher value; strain carries analog-sensitive mutant Cbk1 kinase.
Test [14] can be described thus: RAM signaling pathway blockade in yeast – S. cerevisiae, Pdr1DBD-CYC8 efflux-inhibited sensitized strain, primary screen (AID 1298;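 active = RAM network inhibition above 8.4% in each of two replicates, 3 SD over the compound average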;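 also: 0% = DMSO untreated cells without growth and 100% = 10 µM 1-NA-PP1 full growth; higher means more yeast growth rescued from 5-FOA killing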). Particulars: S. cerevisiae cbk1-as DSE1-URA3 strain, 5-FOA growth OD615, 2 d; at 50 µM; stronger effect = higher value.
Test [15] in a line: growth suppression of beta-catenin knockout HCT116, pilot screen, human colon tumor cells (AID 823;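 active = cell viability at or below a set limit in both duplicate runs, the limit being the all-compound median minus 4 SD, cut at about 23% in these data, passing the limit was not always enough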;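 also: 0% = wells killed by 20 µM Hyamine and 100% = untreated DMSO cell wells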). Particulars: CellTiter-Glo, 60 h, at 10 µM, stronger effect = lower value.
Where [16] appears, read: H69AR cells + 2 uM doxorubicin, measured here: viability with 2 uM doxorubicin, stronger effect = lower value.
[17] abbreviates: H69AR cells, compound alone cytotoxicity.

Structures are written as SMILES. Records with an inconclusive call do not appear. Calls of active or inactive are those of the source.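 The calls were made as follows, unless noted: active = viability at or below 30% in both replicate assays; inconclusive = viability at or below 30% in just one of the two assays; inactive = the rest.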

Chain of Receptor tyrosine-protein kinase erbB-2 (Homo sapiens) (P04626 whole entry, looked up): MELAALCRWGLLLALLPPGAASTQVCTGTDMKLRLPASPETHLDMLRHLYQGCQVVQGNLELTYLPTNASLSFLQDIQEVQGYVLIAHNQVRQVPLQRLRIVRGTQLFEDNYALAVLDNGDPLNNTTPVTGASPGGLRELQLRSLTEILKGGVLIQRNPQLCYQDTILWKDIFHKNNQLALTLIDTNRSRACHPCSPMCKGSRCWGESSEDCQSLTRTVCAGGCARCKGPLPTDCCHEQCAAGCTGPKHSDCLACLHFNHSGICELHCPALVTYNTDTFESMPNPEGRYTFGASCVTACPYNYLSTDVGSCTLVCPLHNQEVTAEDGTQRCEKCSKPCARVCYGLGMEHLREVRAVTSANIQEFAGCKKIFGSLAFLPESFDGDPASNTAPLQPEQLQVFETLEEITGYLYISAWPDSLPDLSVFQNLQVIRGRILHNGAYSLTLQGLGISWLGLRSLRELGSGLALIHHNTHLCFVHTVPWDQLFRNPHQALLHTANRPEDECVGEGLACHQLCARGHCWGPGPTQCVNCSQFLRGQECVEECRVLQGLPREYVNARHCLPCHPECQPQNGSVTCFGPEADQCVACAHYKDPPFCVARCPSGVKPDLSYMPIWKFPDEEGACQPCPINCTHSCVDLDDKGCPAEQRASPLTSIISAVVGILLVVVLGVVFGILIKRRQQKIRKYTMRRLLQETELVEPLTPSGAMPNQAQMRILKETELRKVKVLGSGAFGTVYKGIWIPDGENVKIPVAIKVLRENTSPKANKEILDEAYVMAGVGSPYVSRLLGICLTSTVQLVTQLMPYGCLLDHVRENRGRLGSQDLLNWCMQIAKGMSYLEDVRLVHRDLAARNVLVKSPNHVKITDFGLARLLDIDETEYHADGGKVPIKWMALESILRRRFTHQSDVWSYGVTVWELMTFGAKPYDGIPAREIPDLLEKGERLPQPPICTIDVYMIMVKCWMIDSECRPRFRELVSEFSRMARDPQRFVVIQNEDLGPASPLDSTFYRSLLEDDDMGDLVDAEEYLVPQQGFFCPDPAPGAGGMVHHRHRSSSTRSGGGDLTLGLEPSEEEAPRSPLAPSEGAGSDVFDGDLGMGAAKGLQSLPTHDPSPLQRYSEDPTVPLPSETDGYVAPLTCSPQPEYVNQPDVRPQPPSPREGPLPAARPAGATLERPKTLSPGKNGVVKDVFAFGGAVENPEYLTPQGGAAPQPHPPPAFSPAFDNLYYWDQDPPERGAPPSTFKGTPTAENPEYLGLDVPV

A word on the viability: it is a read-out of living cells in per cent, often relative to untreated cells. A word on the inhibition: it is the relative decrease from the control value, in per cent. For `CCOc1ccc(-c2nnc(N(CC)C(=O)C3CCC3)s2)cc1`, the viability was 87.5% in [1]; 87.5% (inactive) in [3]; 98.5% (inactive) in [4]; 83.7% (inactive) in test [5]; 78.3% in test [6] (setting [16]); 83.7% in [6] (setting [17]). Also, in test [12], the viability is 84.6% (inactive). For the same compound, the Her2 level in [2] is 72% (inactive). In test [6] (H69AR cells + 2 uM doxorubicin), the differential viability (reversal) was 5.45% (inactive). Also, the inhibition was -4.21% (inactive) in test [7], -3.97% (inactive) in [8] and 0.825% (inactive) in test [13]. For the same compound, the growth inhibition in [9] was -4.38% (inactive); in [10], 7.03% (inactive). In test [11], the viability increase was -1.68% (inactive). Moreover, the RAM network inhibition in [14] is 0.26% (inactive).

Regarding `COc1cccc2c(=O)c3c(cnn3C)n(C)c12`, the viability in [1] was 106%; in test [3], 106% (inactive); in test [4], 84.9% (inactive); in test [5], 81.9% (inactive); in [6] (setting [16]) it was 92.8%; in [6] (setting [17]) it was 81.9%. Further, the viability in [15] is 87.1% (inactive). Further, the Her2 level in [2] is 100% (inactive). Moreover, in test [6] (H69AR cells + 2 uM doxorubicin), the differential viability (reversal) was -10.9% (inactive). For the same compound, the inhibition in test [7] is -1.97% (inactive); in test [8], 1.27% (inactive); in [13] it was 1.5% (inactive). Also, the growth inhibition in [9] was -1.81% (inactive); in test [10] it was 48.7% (active). Also, the viability increase in [11] was -5.44% (inactive). Moreover, the RAM network inhibition in test [14] is 0.52% (inactive).

Consider `Cc1ccc(N(C(=O)C2CCC(=O)N2)C2(C(=O)NC3CCCCC3)CCCCC2)cc1` (stereo not given), for which the viability is 110% in test [1]; 110% (inactive) in [3]; 108% (inactive) in [4]; 98.4% (inactive) in test [5]; 94.9% in test [6] (setting [16]); 98.4% in test [6] (setting [17]). In addition, the viability in test [12] is 92.9% (inactive). Also, the Her2 level in [2] is 99% (inactive). Further, the differential viability (reversal) in [6] (H69AR cells + 2 uM doxorubicin) was 3.47% (inactive). Further, the inhibition in test [7] was -0.55% (inactive); in [8], -0.79% (inactive); in [13], 2.28% (inactive). For the same compound, the growth inhibition in test [9] was -9.55% (inactive); in [10], -6.46% (inactive). The viability increase in test [11] is -2.37% (inactive). Further, the RAM network inhibition in test [14] is 1.79% (inactive).

Take `COc1ccccc1N1CCN(c2cc(=O)n(Cc3ccc(F)cc3)c(=O)[nH]2)CC1`: the viability in test [1] was 99%; in test [3], 99% (inactive); in test [4], 44.1% (inactive); in [5], 12.1% (active); in [6] (setting [16]), 50.1%; in test [6] (setting [17]), 12.1%. The viability in test [15] was 33.6% (inactive). Moreover, the Her2 level in [2] is 68.5% (inactive). Further, the differential viability (reversal) in [6] (H69AR cells + 2 uM doxorubicin) was -38% (inactive). Also, the results for the inhibition in test [7], in [8] and in test [13] were 0% (inactive), 9.17% (inactive) and 1.02% (inactive), respectively. Besides, the results for the growth inhibition in test [9] and in test [10] were -0.995% (inactive) and 0.535% (inactive), respectively. The viability increase in [11] is -5.11% (inactive). Further, in [14], the RAM network inhibition is 2.69% (inactive).

Take `COc1ccc(N(C)C(=O)CCS(=O)(=O)c2cccc3nonc23)cc1`: the viability in test [1] is 96.5%; in [3], 96.5% (inactive); in test [4], 94.9% (inactive); in test [5] it was 104% (inactive); in test [6] (setting [16]) it was 89.6%; in test [6] (setting [17]) it was 104%. For the same compound, the viability in test [12] was 89.6% (inactive). Moreover, the Her2 level in test [2] is 85% (inactive). Further, the differential viability (reversal) in [6] (H69AR cells + 2 uM doxorubicin) is 14.5% (inactive). Besides, the inhibition in test [7] is -9.86% (inactive); in test [8], -0.95% (inactive); in [13], 1.3% (inactive). Further, the growth inhibition in test [9] was -9.93% (inactive); in [10], -8.78% (inactive). Also, the viability increase in test [11] is -3.05% (inactive). The RAM network inhibition in test [14] was 4.67% (inactive).
